USP28 inh: inhibitors of human USP28 deubiquitinase | Ubiquitin carboxyl-terminal hydrolase 28 (Homo sapiens), Q96RU2 | purified USP28, Ub-rhodamine cleavage fluorescence, 30 min | inhibition, % at 25 µM | 47,000 compounds, 3% hits | AID 1645857, 2021
USP17 block: inhibitors of human USP17 deubiquitinase; Ubiquitin carboxyl-terminal hydrolase 17-like protein 5 (Homo sapiens), A8MUK1; 47,000 compounds, 6.5% hits; purified USP17, Ub-rhodamine cleavage fluorescence, 3 h; inhibition, % at 50 µM; AID 1645855, 2021
USP30 block: inhibitors of human USP30 deubiquitinase; Ubiquitin carboxyl-terminal hydrolase 30 (Homo sapiens), Q70CQ3; purified USP30, Ub-rhodamine cleavage fluorescence; inhibition, % at 25 µM; 47,000 compounds, 5.3% hits; AID 1645860, 2021
Target sequence (Q70CQ3 whole entry, looked up): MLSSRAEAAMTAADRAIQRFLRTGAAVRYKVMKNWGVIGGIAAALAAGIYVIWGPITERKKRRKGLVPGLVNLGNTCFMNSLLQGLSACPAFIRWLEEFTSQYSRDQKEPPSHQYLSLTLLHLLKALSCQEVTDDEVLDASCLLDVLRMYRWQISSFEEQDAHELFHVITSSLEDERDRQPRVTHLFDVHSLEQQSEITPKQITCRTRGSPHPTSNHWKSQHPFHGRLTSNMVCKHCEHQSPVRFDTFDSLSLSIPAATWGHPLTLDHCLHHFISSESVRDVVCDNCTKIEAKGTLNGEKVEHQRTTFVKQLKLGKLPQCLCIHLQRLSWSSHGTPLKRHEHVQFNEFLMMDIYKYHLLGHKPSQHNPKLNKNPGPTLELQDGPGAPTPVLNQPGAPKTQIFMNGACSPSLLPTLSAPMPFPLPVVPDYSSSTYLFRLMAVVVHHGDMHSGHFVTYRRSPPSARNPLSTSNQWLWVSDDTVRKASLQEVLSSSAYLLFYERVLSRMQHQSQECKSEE
* hit, by the source's call; i = inactive; . = not tested or not shown. Most compounds without a hit are left out; they make up all but 11% or so of the library. Rule as the data show it: active = inhibition above about 30%; inactive = the rest.

SMILES	USP28 inh	USP17 block	USP30 block
CCC(C)n1nnc2cc(S(=O)(=O)N3CCC(C(=O)N4CCOCC4)CC3)ccc21 (configuration not stated)	-8	-15	-22
Cc1ccc(S(=O)(=O)Nc2ccc(C)n(CC(=O)N3CCCC(C)C3)c2=O)cc1 (configuration not stated)	-2	-1	4
O=C(NCC1CC1)c1ncn2c1CN(CC1CC1)S(=O)(=O)c1ccccc1-2	11	4	34*
CNc1nc(C2CCN(S(=O)(=O)c3ccc(F)c(C)c3)C2)nc2c1CN(C(C)=O)CC2 (configuration not stated)	10	1	11
CCc1nc(SCC(=O)c2ccc(Br)cc2)c2oc3ccccc3c2n1	-14	2	-8
CCn1nnc2c(N3CCN(C(c4ccccc4)c4ccccc4)CC3)ncnc21	13	-2	10
Cc1cn[nH]c1CC1CCCN(C(=O)c2ccc(-n3cccn3)nc2)C1 (configuration not stated)	10	-31	18
CC(C)COc1ccc(-c2nonc2NC(=O)C2COc3ccccc3O2)cc1 (configuration not stated)	9	4	29
CC(=O)Nc1ccc(CN2CCn3c(nc4ccccc43)CC2C)cc1 (configuration not stated)	-4	-4	-10
Cc1cc(C)c2c(-n3c(C)ccc3C)nn(CC(=O)NCCc3ccccc3C)c2n1	1	9	0
CC1(C)Cc2c(sc3nc(SCC(N)=O)nc(N)c23)CO1	-2	5	2
O=C(Nc1ccc2c(c1)OCO2)c1cc(-c2ccco2)on1	30*	44*	-18
O=C(COc1ccc(Cl)cc1)Nc1noc(-c2cccs2)n1	31*	48*	44*
Cc1ccc(/C=C/C(=O)Nc2ccc3nc(N4CCN(c5ncccn5)CC4)cc(C)c3c2)cc1	-8	-18	-99
O=C(CN1CCN(S(=O)(=O)c2ccc3c(c2)OCCCO3)CC1)N1CCCc2ccccc21	1	-2	12
COc1cc(N)c(Cl)cc1C(=O)OCC(=O)N1CCCC1	5	11	6
NC(=O)c1cc(NC(=O)c2ccc3ccccc3c2)cc(C(N)=O)c1	57*	66*	66*
COc1ccc(NS(=O)(=O)c2cc(NC(=O)CC(=O)c3ccc([N+](=O)[O-])cc3)ccc2Cl)cc1	0	49*	19
O=C(/C=C\c1ccc2c(c1)OCO2)Nc1c2c(nn1-c1ccc(Cl)cc1)CS(=O)(=O)C2	36*	57*	47*
O=C(OCc1ccc([N+](=O)[O-])cc1)C1CCN(S(=O)(=O)c2cccc3cccnc23)CC1	28	3	44*
O=C(c1ccc2c(=O)n3c(nc2c1)CCCC3)N1CCC2(CC1)OCCO2	10	10	31*
N#Cc1c(SCCO)nc(N2CCCC2)c2c1CCCC2	62*	7	4
COc1ccc(CCn2c(-c3ccccc3C)nc3c(c(=O)c4ccccc4n3C)c2=O)cc1OC	14	1	13
Cc1ccc2c(c1)C(c1ccc(F)cc1)N(C(=O)COc1ccc3ccccc3c1)CC(=O)N2 (configuration not stated)	-11	-10	-21
COc1ccc2c(c1)c1ncn(CCCN3CCOCC3)c(=O)c1n2C	7	5	21
SMILES	USP28 inh	USP17 block	USP30 block
O=C(COc1ccc(-n2cnnn2)cc1)Nc1cc(Cl)ccc1Oc1ccccc1	20	17	6
COc1ccc2c(c1)C/C(=C/c1ccc(Cl)cc1)CC2=O	14	1	9
CCc1ccccc1NC(=O)CN1C(=O)C2CCCC2=Nc2ccccc21 (configuration not stated)	5	7	10
CC(C)(C)Nc1c(C2CCN(C(=O)CCc3ccno3)CC2)nc2ccc(F)cn12	1	-6	3
O=C(Nc1nnc(S(=O)(=O)Nc2ccccc2)s1)c1ccccc1F	0	-16	-10
O=S(=O)(C1CC1)N1C[C@H](Oc2cccnc2)[C@H]2OCCC[C@H]21	-4	-20	-11
CCc1nccn1Cc1noc(-c2ccc(C)c(C)c2)n1	39*	0	-3
O=c1[nH]c(-c2ccncc2)nc2c1CCN(Cc1cccn1-c1cccnc1)C2	-34	0	-267
CC(=O)c1ccccc1NC(=O)COc1ccc(-c2ccc(C#N)cc2)cc1	9	78*	5
Cc1cc(CSc2ncccc2C(=O)Nc2ccnn2C(C)c2ccncc2)no1 (configuration not stated)	-14	-42	-55
O=C(c1cn[nH]c1C1CCCN(S(=O)(=O)c2ccccc2)C1)N1CCCC1 (configuration not stated)	-8	1	0
Cc1cc(C(F)(F)F)c2c(N)c(C(=O)Nc3cccc(C(F)(F)F)c3)sc2n1	-230	-155	i
O=C(Nc1ccc2c(c1)OCCO2)c1cccc(N2C(=O)CCS2(=O)=O)c1	23	6	14
COc1ccc(-c2nc(C)c(C(=O)NCCc3ccc(S(N)(=O)=O)cc3)s2)cc1	15	3	30
COc1nc(NCCO)nc(N2CCN(c3ccc(F)cc3)CC2)n1	-4	-10	-10
COc1ccccc1OCC(=O)N1CCC(c2nc3ccccc3cc2C(N)=O)CC1	15	8	34*
O=C(C1CCCN(c2nccnc2Oc2ccccc2)C1)N1CCC2(CC1)OCCO2 (configuration not stated)	7	-7	18
O=C1c2c(O)cc(O)cc2OC(c2ccc(O)c(O)c2)C1O (configuration not stated)	56*	65*	60*
CC(=O)NC(Cc1ccc(F)cc1)C(=O)NC1CCN(C(=O)c2cccc(C)c2)CC1 (configuration not stated)	-5	-9	-1
CC(OC(=O)c1ccc(Cl)cc1)C(=O)NCC1CCCCC1 (configuration not stated)	15	26	31*
CCN(c1ccccc1)S(=O)(=O)c1ccc(C(=O)Nc2nc3ccc(F)cc3s2)cc1	-30	55*	-230
COCCCNC(=O)c1noc2c1CCc1sccc1-2	.	7	.
O=C(NCc1cccnc1)c1nnc(-c2ccc(S(=O)(=O)N3CCCCC3)cc2)o1	8	6	19
Cc1ccc(C)c(C(O)CN2CCN(c3ncccn3)CC2)c1 (configuration not stated)	1	-1	9
Cc1ccccc1N1C(=O)/C(=C\c2cccn2C)c2ccccc2C1=O	4	61*	-66
SMILES	USP28 inh	USP17 block	USP30 block
O=c1[nH]c2ccccc2c(=O)n1CCc1nc(-c2ccncc2)no1	-6	-11	7
Cc1cccc(CNC(=O)CCc2nc3c(C)cccc3c(=O)n2C)c1	-11	-7	15
Cc1ccc2nc(N3CCc4ccccc4C3)c3nncn3c2c1	34*	59*	27
O=C(NC(Cc1ccccc1)c1nc2ccccc2[nH]1)C1CC1 (configuration not stated)	11	54*	1
O=C(COc1ccc(Cl)cc1)Nc1ccccc1C(=O)Nc1ccccc1	-16	-29	0
CC1=C(c2ccccc2)S(=O)(=O)N(CC(=O)Nc2cccc(F)c2)C1=O	-1	1	-15
